From PubChem BioAssay
Values joined by “and” are separate entries in the source; they are usually repeats but may differ in a detail not shown here. Equal values may be shown once. Records with an inconclusive call do not appear. Active and inactive are the calls of the source.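 Rule for the calls, unless noted: active = normalized viability below 100% at a tested concentration; inactive = the rest.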

Tests used:
[1] = growth inhibition of DIPG glioma cells, dose response, cell-based, SU-DIPG-XVII, MIPE5.0, CellTiter-Glo, qHTS (AID 1347060; cut-off not given, nearly all actives have AC50 up to about 26 µM;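 for AC50: cells exposed to compound for 48 hours before viability readout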); conditions: SU-DIPG-XVII viability, CellTiter-Glo ATP luminescence
[2] = growth inhibition of DIPG glioma cells, dose response, cell-based, SU-DIPG-IV, MIPE4.0, CellTiter-Glo, qHTS (AID 1347063; cut-off not given, nearly all actives have AC50 up to about 30 µM;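 note: compound exposure lasted 48 hours before the viability readout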); conditions: SU-DIPG-IV viability, CellTiter-Glo ATP luminescence
[3] = growth inhibition of DIPG glioma cells, dose response, cell-based, SU-DIPG-XIII, MIPE5.0, CellTiter-Glo, qHTS (AID 1347064; cut-off not given, nearly all actives have AC50 up to about 23 µM;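 for AC50: cells exposed to compound for 48 hours before the viability read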); conditions: SU-DIPG-XIII viability, CellTiter-Glo ATP luminescence
[4] = viability loss in pontine glioma line – cell-based, SU-DIPG-XXV, MIPE5.0, CellTiter-Glo, qHTS, dose response (AID 1347065; cut-off not given, nearly all actives have AC50 up to about 26 µM;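 note: cells exposed to compound for 48 hours before ATP readout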); conditions: CellTiter-Glo ATP luminescence
[5] = SU-DIPG-VI glioma cell viability, MIPE4.0 library, CellTiter-Glo luminescence, qHTS (AID 1347066; cut-off not given, nearly all actives have AC50 up to about 30 µM;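 note: cells exposed to compound for 48 hours before readout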); conditions: CellTiter-Glo ATP luminescence
[6] = JHH-DIPG-1 glioma cell viability, MIPE5.0 library, CellTiter-Glo luminescence, qHTS (AID 1347067; cut-off not given, nearly all actives have AC50 up to about 26 µM;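 note: cells exposed to compound for 48 hours before readout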); conditions: JHH-DIPG-1 glioma viability, CellTiter-Glo ATP luminescence
[7] = SU-DIPG-XXV glioma cell viability, MIPE5.0 library, qHTS (AID 1347068; cut-off not given, nearly all actives have IC50 up to about 30 µM;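 for IC50: cells exposed to compound for 48 hours before viability readout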)
[8] = sensitizers of A549 cells to miR-34 induction, primary screen, imaging, A549 dox-inducible miR-34, nuclei and caspase counts (AID 1347080;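 active = compounds whose cell count with miR-34 switched on is under 0.7 times the count with it off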); conditions: A549 miR-34 inducible, Hoechst nuclei count, 48 h
[9] = survival rescue of mitochondrial mutant cells in low glucose, primary screen, MELAS cybrids, Rieske KO mouse fibroblasts, CellTiter-Glo (AID 1508586;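 active = mean z-score across replicates of 1.96 or higher in either the MELAS or the Rieske mutant cell line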;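 note: z relative to plate mean and SD of compound and empty wells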)
[10] = ovarian cancer cell viability with rucaparib, profiling panel, oncology-focused library, rucaparib conditional (AID 1508598); conditions: patient-derived ovarian cancer cells, CellTiter-Glo viability, 144 h, stronger effect = lower value
[11] = stronger effect = lower value, cell number ratio, induced over uninduced
[12] = measured here: relative caspase fold change +Dox/-Dox
[13] = measured here: total cells with miR-34 induction, stronger effect = lower value
[14] = measured here: total cells without miR-34 induction

C/C(O)=C(\C#N)C(=O)Nc1ccc(C(F)(F)F)cc1
outcome [1]: inactive
outcome [2]: inactive
outcome [3]: inactive
outcome [4]: inactive
outcome [5]: inactive
outcome [6]: inactive
outcome [7]: inactive

COc1ccc2c(c1)CC[C@@H]1[C@@H]2CC[C@]2(C)[C@@H](NCCCCCCN3C(=O)C=CC3=O)CC[C@@H]12
outcome [1]: inactive
outcome [2]: inactive
outcome [3]: inactive
outcome [4]: inactive
outcome [5]: inactive
outcome [6]: inactive
outcome [7]: inactive
fold change [8, 11]: 0.933 (inactive) and 0.926 (inactive)
fold change [8, 12]: 1.05 and 1.65
cell count [8, 13]: 5880 and 5430
cell count [8, 14]: 6300 and 5860

N#Cc1c(NC(=O)c2cccc3ccccc23)sc2c1CCCC2
AC50 [1]: 372 nM (active)
AC50 [2]: 418 nM (active)
AC50 [3]: 1320 nM (active)
AC50 [4]: 833 nM (active)
outcome [5]: inactive
AC50 [6]: 263 nM (active)
IC50 [7]: 235 nM (active)
fold change [8, 11]: 1.02 (inactive)
fold change [8, 12]: 0.427
cell count [8, 13]: 1320
cell count [8, 14]: 1290
z-score ([9]; MELAS cybrid survival, CellTiter-Glo 48 h, stronger effect = higher value): -0.44 (inactive) and 1.09 (inactive)
z-score ([9]; Rieske KO mouse fibroblast survival, CellTiter-Glo 72 h): 0.237 and -1.54
viability ([10]; at 0.000305 µM, OCI-C5x cells, with rucaparib 10 µM, 100% = cells with rucaparib alone): 117% (inactive)
viability ([10]; at 0.000305 µM, OCI-C5x cells, without rucaparib): 105% (inactive)
viability ([10]; at 0.000305 µM, OCI-P5x cells, with rucaparib 20 µM, 100% = cells with rucaparib alone): 96% (active)
viability ([10]; at 0.000305 µM, OCI-P5x cells, without rucaparib): 102% (inactive)
viability ([10]; at 0.00122 µM, OCI-C5x cells, with rucaparib 10 µM, 100% = cells with rucaparib alone): 129% (inactive)
viability ([10]; at 0.00122 µM, OCI-C5x cells, without rucaparib): 120% (inactive)
viability ([10]; at 0.00122 µM, OCI-P5x cells, with rucaparib 20 µM, 100% = cells with rucaparib alone): 95.3% (active)
viability ([10]; at 0.00122 µM, OCI-P5x cells, without rucaparib): 109% (inactive)
viability ([10]; at 0.00488 µM, OCI-C5x cells, with rucaparib 10 µM, 100% = cells with rucaparib alone): 113% (inactive)
viability ([10]; at 0.00488 µM, OCI-C5x cells, without rucaparib): 109% (inactive)
viability ([10]; at 0.00488 µM, OCI-P5x cells, with rucaparib 20 µM, 100% = cells with rucaparib alone): 102% (inactive)
viability ([10]; at 0.00488 µM, OCI-P5x cells, without rucaparib): 97.3% (active)
viability ([10]; at 0.0195 µM, OCI-C5x cells, with rucaparib 10 µM, 100% = cells with rucaparib alone): 108% (inactive)
viability ([10]; at 0.0195 µM, OCI-C5x cells, without rucaparib): 116% (inactive)
viability ([10]; at 0.0195 µM, OCI-P5x cells, with rucaparib 20 µM, 100% = cells with rucaparib alone): 98.6% (active)
viability ([10]; at 0.0195 µM, OCI-P5x cells, without rucaparib): 103% (inactive)
viability ([10]; at 0.0781 µM, OCI-C5x cells, with rucaparib 10 µM, 100% = cells with rucaparib alone): 118% (inactive)
viability ([10]; at 0.0781 µM, OCI-C5x cells, without rucaparib): 109% (inactive)
viability ([10]; at 0.0781 µM, OCI-P5x cells, with rucaparib 20 µM, 100% = cells with rucaparib alone): 97.5% (active)
viability ([10]; at 0.0781 µM, OCI-P5x cells, without rucaparib): 102% (inactive)
viability ([10]; at 0.313 µM, OCI-C5x cells, with rucaparib 10 µM, 100% = cells with rucaparib alone): 119% (inactive)
viability ([10]; at 0.313 µM, OCI-C5x cells, without rucaparib): 110% (inactive)
viability ([10]; at 0.313 µM, OCI-P5x cells, with rucaparib 20 µM, 100% = cells with rucaparib alone): 105% (inactive)
viability ([10]; at 0.313 µM, OCI-P5x cells, without rucaparib): 100% (inactive)
viability ([10]; at 1.25 µM, OCI-C5x cells, with rucaparib 10 µM, 100% = cells with rucaparib alone): 72.9% (active)
viability ([10]; at 1.25 µM, OCI-C5x cells, without rucaparib): 106% (inactive)
viability ([10]; at 1.25 µM, OCI-P5x cells, with rucaparib 20 µM, 100% = cells with rucaparib alone): 65.1% (active)
viability ([10]; at 1.25 µM, OCI-P5x cells, without rucaparib): 34.2% (active)
viability ([10]; at 5 µM, OCI-C5x cells, with rucaparib 10 µM, 100% = cells with rucaparib alone): 49.6% (active)
viability ([10]; at 5 µM, OCI-C5x cells, without rucaparib): 64.5% (active)
viability ([10]; at 5 µM, OCI-P5x cells, with rucaparib 20 µM, 100% = cells with rucaparib alone): 58.3% (active)
viability ([10]; at 5 µM, OCI-P5x cells, without rucaparib): 18.2% (active)

COc1cc(F)c(C(C)C)cc1-c1ccc(C(F)(F)F)cc1CN1C(=O)O[C@H](c2cc(C(F)(F)F)cc(C(F)(F)F)c2)[C@@H]1C
outcome [1]: inactive
outcome [2]: inactive
outcome [3]: inactive
outcome [4]: inactive
outcome [5]: inactive
outcome [6]: inactive
outcome [7]: inactive

CC1=C[C@@H]2[C@H]([C@@H](O)C[C@@]3(C)[C@H]2C[C@@H](C)[C@]3(O)C(=O)CO)[C@@]2(C)Cc3cnn(-c4ccccc4)c3C=C12
AC50 [1]: 5250 nM (active)
AC50 [2]: 3720 nM (active)
AC50 [3]: 9340 nM (active)
AC50 [4]: 7420 nM (active)
AC50 [6]: 11800 nM (active)
IC50 [7]: 16600 nM (active)
